Test results: PubChem BioAssay (Tox21)
Inconclusive results are not listed. The source made the active and inactive calls. Unless noted, calls come from the whole dose curve; as a rule, active = well fitted curve in the direction sought with a large enough effect in the repeat runs; inconclusive = weak or mixed curves; inactive = no such curve, though single readings can be large; an effect the other way counts as inactive or inconclusive.

Columns and labels:
[1] = qHTS assay to identify small molecule phospholipidosis (PLD) inducers (AID 1259344; active = well fitted curve in the direction sought with a large enough effect; an effect the other way counts as inactive or inconclusive)
In short: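 HepG2 cells grown on collagen I take up LipidTOX Red while exposed to compound for 24 h; after fixation they are imaged at 20x and pit metrics are extracted.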

[2] = qHTS assay to identify small molecule antagonists of the androgen receptor (AR) signaling pathway using the MDA cell line in the presence of 0.5 nM R1881 - cell viability counter screen (AID 1259242); note: nearly all actives have a fitted effect of over 45% in size; note: potency is the fitted concentration of half-maximal effect
In short: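 Viability of MDA-kb2 cells was multiplexed with the luciferase AR readout; after 16 hr with compounds and R1881 at 0.5 nM final, CellTiter-Fluor fluorescence was recorded.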

[3] = biological target: Estrogen receptor (Homo sapiens) (UniProt P03372); assay: qHTS assay to identify small molecule antagonists of the estrogen receptor alpha (ER-alpha) signaling pathway using the BG1 cell line in the presence of 0.1 nM 17-beta-estradiol (AID 1259244); note: nearly all actives have a fitted effect of over 50% in size; note: potency is the fitted concentration of half-maximal effect
In short: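 Estradiol at 0.1 nM (final) stimulates the endogenous ER-alpha of VM7Luc4E2 cells carrying an ERE-driven luciferase; compounds are co-incubated 22 h at 37C and luciferase output quantified by luminescence.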

[4] = qHTS assay to identify small molecule HDAC inhibitors (AID 1259364);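 note: wild-type HCT-116 cells with endogenous class I/II HDAC activity; top concentration of the series differs between compounds; nearly all actives have a fitted effect of over 45% in size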
In short: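 Read-out: luminescence of HDAC-Glo I/II reagent, 30 min RT, reflecting class I/II deacetylase activity in whole HCT-116 cells pre-exposed 2 h to DMSO-dissolved compounds.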

[5] = qHTS assay to identify small molecule HDAC inhibitors - cell viability counter screen (AID 1259365); note: nearly all actives have a fitted effect of over 50% in size; note: potency is the fitted concentration of half-maximal effect
In short: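 CellTiter-Glo luminescence (30 min, room temperature) reported viability after a 2 h compound exposure at 37 C. Cells: wild-type HCT-116, 1,500 per well, seeded the night before.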

[6] = qHTS assay to identify small molecule antagonists of the sonic hedgehog signaling (Shh) pathway - cell viability counter screen (AID 1259367); note: nearly all actives have a fitted effect of over 55% in size; note: potency is the fitted concentration of half-maximal effect
In short: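 After a 4 hr settling period, 3T3 Gli1-Luc cells were treated with DMSO-dissolved chemicals and conditioned medium, kept 24 hr at 37C in 5% CO2, and assayed for viability by CellTiter-Fluor fluorescence following 1 hr reagent incubation.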

[7] = qHTS assay to identify small molecule agonists of the sonic hedgehog signaling (Shh) pathway (AID 1259368; calls by dose curve; note: nearly all actives have a fitted effect of over 15% in size; note: potency is the fitted concentration of half-maximal effect)
In short: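 A Gli1 transcriptional response element controlled firefly luciferase in 3T3Gli1-Luc cells. Compounds and a positive control were added 4 hr after plating, and cells were incubated a further 24 hr at 37 C before luminescence detection.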

[8] = biological target: Androgen receptor (Homo sapiens) (UniProt P10275); assay: qHTS assay to identify small molecule antagonists of the androgen receptor (AR) signaling pathway using the MDA cell line in the presence of 0.5 nM R1881 (AID 1259243); note: nearly all actives have a fitted effect of over 50% in size; note: potency is the fitted concentration of half-maximal effect
In short: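 Reporter cells cultured without CO2 receive test chemicals, then 0.5 nM R1881 final; after 16 hr at 37C, ONE-Glo is added and light output recorded.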

[9] = qHTS assay to identify small molecule agonists of the sonic hedgehog signaling (Shh) pathway - cell viability counter screen (AID 1259366); note: nearly all actives have a fitted effect of over 50% in size; note: potency is the fitted concentration of half-maximal effect
In short: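 Cytotoxicity counter screen: CellTiter-Fluor reagent added after 23 h compound exposure, then 1 h at 37C and fluorescence read. Cells were 3T3 Gli1-Luc, seeded 2,000 per well and dosed 4 h post-plating.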

[10] = qHTS assay to identify small molecule antagonists of the sonic hedgehog signaling (Shh) pathway (AID 1259369; calls by dose curve; note: nearly all actives have a fitted effect of over 45% in size; note: potency is the fitted concentration of half-maximal effect)
In short: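 For antagonist detection, the reporter line received test compounds together with conditioned medium, incubated 24hr at 37 C, 5% CO2, then luminescence was recorded following 30min room-temperature luciferase reagent incubation.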

Measured: Potency

Chain of Androgen receptor (Homo sapiens) (P10275 whole entry, looked up): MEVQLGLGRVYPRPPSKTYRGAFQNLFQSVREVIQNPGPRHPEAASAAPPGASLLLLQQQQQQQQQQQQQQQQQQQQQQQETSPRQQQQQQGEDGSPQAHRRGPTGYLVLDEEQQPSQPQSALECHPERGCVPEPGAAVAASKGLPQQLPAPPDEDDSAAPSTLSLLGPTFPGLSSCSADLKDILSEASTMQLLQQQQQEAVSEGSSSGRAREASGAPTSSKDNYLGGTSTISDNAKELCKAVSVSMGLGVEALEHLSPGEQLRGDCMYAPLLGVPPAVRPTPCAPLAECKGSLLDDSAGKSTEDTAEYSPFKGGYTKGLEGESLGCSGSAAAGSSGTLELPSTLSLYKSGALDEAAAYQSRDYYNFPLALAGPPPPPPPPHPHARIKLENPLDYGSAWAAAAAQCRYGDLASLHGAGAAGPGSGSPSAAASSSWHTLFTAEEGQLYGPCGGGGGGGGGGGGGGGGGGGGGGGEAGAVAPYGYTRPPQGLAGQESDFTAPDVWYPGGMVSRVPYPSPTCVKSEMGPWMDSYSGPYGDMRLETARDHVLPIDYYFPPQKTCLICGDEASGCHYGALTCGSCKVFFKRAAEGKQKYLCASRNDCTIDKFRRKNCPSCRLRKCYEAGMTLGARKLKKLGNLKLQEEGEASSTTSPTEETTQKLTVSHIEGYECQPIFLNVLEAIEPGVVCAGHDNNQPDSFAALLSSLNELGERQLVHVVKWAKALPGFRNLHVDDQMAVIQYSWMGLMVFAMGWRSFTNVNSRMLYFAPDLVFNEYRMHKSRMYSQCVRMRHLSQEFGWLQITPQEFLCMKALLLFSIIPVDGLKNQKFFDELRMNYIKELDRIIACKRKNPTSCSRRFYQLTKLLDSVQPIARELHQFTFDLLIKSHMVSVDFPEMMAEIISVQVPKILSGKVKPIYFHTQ
Chain of Estrogen receptor (Homo sapiens) (P03372 whole entry, looked up): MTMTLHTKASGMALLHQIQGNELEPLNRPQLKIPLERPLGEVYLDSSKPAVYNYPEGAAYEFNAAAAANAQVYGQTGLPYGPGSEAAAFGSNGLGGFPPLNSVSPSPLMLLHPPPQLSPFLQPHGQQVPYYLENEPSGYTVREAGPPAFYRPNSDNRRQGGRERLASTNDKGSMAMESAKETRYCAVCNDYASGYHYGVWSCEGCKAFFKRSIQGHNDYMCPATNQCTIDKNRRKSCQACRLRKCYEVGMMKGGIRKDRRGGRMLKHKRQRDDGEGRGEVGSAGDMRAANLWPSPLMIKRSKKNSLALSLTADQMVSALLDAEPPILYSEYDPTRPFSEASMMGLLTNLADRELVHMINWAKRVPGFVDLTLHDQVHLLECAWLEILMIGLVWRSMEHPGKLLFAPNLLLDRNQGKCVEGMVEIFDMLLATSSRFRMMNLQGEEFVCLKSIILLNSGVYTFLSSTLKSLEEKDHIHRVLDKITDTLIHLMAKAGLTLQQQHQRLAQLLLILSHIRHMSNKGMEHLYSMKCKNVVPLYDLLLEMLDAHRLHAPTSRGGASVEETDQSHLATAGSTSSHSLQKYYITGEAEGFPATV

CCCSS/C(CCO)=C(\C)N(C=O)Cc1cnc(C)nc1N
inactive: [1]

NC(=O)C(=O)N/N=C/c1ccc([N+](=O)[O-])o1
inactive: [1]

CC(C)N=C(N)/N=C(\N)Nc1ccc(Cl)cc1
inactive: [2] | [3] | [1] | [4] | [5] | [6] | [7]

CCCOc1sc(C(=O)N2CCC(c3cc(CN)ccc3F)CC2)c(C)c1Br
inactive: [7] | [10]
active: [2] 39.7 µM | [8] 39.7 µM | [5] 62.8 µM | [9] 22.3 µM | [6] 25 µM

CCOC(=O)C1=C(C)NC(C)=C(C(=O)OCC)C1c1ccccc1/C=C/C(=O)OC(C)(C)C
inactive: [2] | [1] | [4] | [5] | [7]
active: [8] 23.7 µM | [6] 29.8 µM | [10] 29.8 µM

CNC(=O)c1cc(Oc2ccc(NC(=O)Nc3ccc(Cl)c(C(F)(F)F)c3)cc2)ccn1
active: [2] 26.6 µM | [3] 26.6 µM | [10] 26.6 µM
inactive: [1] | [4] | [5] | [7]

Cc1c(C(=O)O)cccc1[N+](=O)[O-]
inactive: [2] | [8] | [4] | [5] | [7]
active: [6] 55.4 µM | [10] 19.6 µM

O=C(Nc1ccc(Cl)cc1)Nc1ccc(Cl)c(C(F)(F)F)c1
active: [2] 11.9 µM | [3] 9.44 µM | [10] 7.5 µM
inactive: [1] | [4] | [5] | [9] | [7]

CCN(CC)CCOC(=O)C1(C2CCCCC2)CCCCC1
inactive: [2] | [3] | [1] | [4] | [5] | [6] | [7]

O=C(NO)c1ccccc1
active: [9] 26 µM | [10] 29.2 µM
inactive: [2] | [8] | [1] | [5] | [7]

CC1(C)C(=O)N(Br)C(=O)N1Br
inactive: [2] | [8] | [4] | [5] | [9] | [6] | [7] | [10]

Cc1oc(-c2ccccc2)nc1CCOc1ccc(C[C@H](Nc2ccccc2C(=O)c2ccccc2)C(=O)O)cc1
inactive: [2] | [8] | [3] | [7]
active: [9] 43.3 µM | [6] 48.6 µM

CC(C(O)c1ccccc1)N(C)CCOC(c1ccccc1)c1ccccc1 (stereo unspecified)
inactive: [3] | [1] | [4] | [5] | [7]
active: [2] 29.8 µM | [10] 21.1 µM

CC(NCCC(c1ccccc1)c1ccccc1)c1ccccc1 (stereo unspecified)
inactive: [5] | [7]
active: [2] 21.1 µM | [8] 21.1 µM | [10] 26.6 µM

CC(=O)Oc1ccc(C2(c3ccc(OC(C)=O)cc3)Oc3ccccc3NC2=O)cc1
active: [10] 8.41 µM
inactive: [2] | [3] | [1] | [4] | [5] | [9] | [7]

CCc1c(Br)c(Br)c(Br)c(Br)c1Br
inactive: [2] | [8] | [3] | [5] | [9] | [6] | [7] | [10]

CN(C)CCOC(c1ccccc1)c1ccccc1 (tested in a mixture with another compound)
active: [6] 61.6 µM | [10] 24.5 µM
inactive: [2] | [8] | [5] | [9] | [7]

Cc1cn[nH]c1
inactive: [2] | [3] | [1] | [4] | [5] | [9] | [6] | [7] | [10]

O=C1OC(OC(=O)c2cccnc2Nc2cccc(C(F)(F)F)c2)c2ccccc21 (stereo unspecified)
inactive: [2] | [8] | [1] | [4] | [5] | [9] | [6] | [7]

COc1cccc(OC)c1O
inactive: [2] | [8] | [4] | [5] | [9] | [6] | [7] | [10]

CCOC(=O)CC(C)O (stereo unspecified)
inactive: [2] | [8] | [4] | [5] | [9] | [6] | [7] | [10]

Clc1ccc(C(Cn2ccnc2)OCc2c(Cl)cccc2Cl)c(Cl)c1 (stereo unspecified)
inactive: [2] | [3] | [1] | [5] | [6] | [7]

CN(C)c1ccc(N=NS(=O)(=O)O)cc1
active: [2] 27.3 µM | [8] 22.9 µM | [7] 16.2 µM | [10] 12.2 µM
inactive: [1] | [5] | [9]

O=C[C@H](O)[C@H](O)[C@H](O)CO
inactive: [2] | [8] | [4] | [5] | [9] | [6] | [7] | [10]

CCCCCCCCCCCCCCNCCO
inactive: [2] | [3] | [1] | [4] | [5] | [9] | [6] | [7] | [10]

CC(=O)Oc1ccc(C2(c3ccc(OC(C)=O)cc3)C(=O)Nc3ccccc32)cc1
active: [3] 0.168 µM
inactive: [2] | [1] | [4] | [5] | [6] | [7]

CN(Cc1cc(Br)cc(Br)c1N)C1CCCCC1
inactive: [2] | [3] | [1] | [5] | [9] | [6] | [7] | [10]

C=C(c1ccc(C(=O)O)cc1)c1cc2c(cc1C)C(C)(C)CCC2(C)C
active: [3] 12.2 µM
inactive: [2] | [1] | [4] | [5] | [9] | [6] | [7] | [10]
